# Experimental data published in PMC7862700, “An all-to-all approach to the identification of sequence-specific readers for epigenetic DNA modifications on cytosine”.
# Columns and labels:
# Assay in all cases: DAPPL (digital affinity profiling via proximity ligation, sequencing); 10 mM Tris-HCl pH 7.5, 50 mM NaCl, 1 mM DTT, 4% glycerol, room temperature, 30 min; GST-TFs on glutathione beads, 16-mer random dsDNA library, 0.1% formaldehyde crosslink after washing; high values mean tight binding
# FEV = target: T1, FEV (Homo sapiens, UniProt Q99581 1-238); conditions: protein: recombinant; tags: N-terminal GST; dsDNA, one strand shown
# T1 sequence: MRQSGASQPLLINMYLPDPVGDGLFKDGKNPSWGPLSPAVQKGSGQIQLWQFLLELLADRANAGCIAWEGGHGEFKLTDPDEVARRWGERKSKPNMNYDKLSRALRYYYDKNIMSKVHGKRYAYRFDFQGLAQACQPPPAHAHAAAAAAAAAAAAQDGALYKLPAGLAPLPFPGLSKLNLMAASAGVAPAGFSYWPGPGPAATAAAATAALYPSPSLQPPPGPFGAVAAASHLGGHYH
# Method in brief: (§1)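 Each value of binding signal is a hexamer's read frequency for a factor divided by the same hexamer's frequency in the tag-only sample. Barcoded, bead-captured GST fusions of human transcription factors made in yeast were pooled with that sample and incubated with 200 nmole of a random double-stranded 16-mer DNA library in Tris/NaCl/DTT/glycerol buffer at room temperature for 30 min. Washing, 0.1% formaldehyde crosslinking, proximity ligation, PCR and Illumina NextSeq500 sequencing followed.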
# ETV5 = ETV5 (Homo sapiens, UniProt P41161 1-510); conditions: protein: recombinant; tags: N-terminal GST; dsDNA, one strand shown
# Sequence of ETV5 (P41161 whole entry): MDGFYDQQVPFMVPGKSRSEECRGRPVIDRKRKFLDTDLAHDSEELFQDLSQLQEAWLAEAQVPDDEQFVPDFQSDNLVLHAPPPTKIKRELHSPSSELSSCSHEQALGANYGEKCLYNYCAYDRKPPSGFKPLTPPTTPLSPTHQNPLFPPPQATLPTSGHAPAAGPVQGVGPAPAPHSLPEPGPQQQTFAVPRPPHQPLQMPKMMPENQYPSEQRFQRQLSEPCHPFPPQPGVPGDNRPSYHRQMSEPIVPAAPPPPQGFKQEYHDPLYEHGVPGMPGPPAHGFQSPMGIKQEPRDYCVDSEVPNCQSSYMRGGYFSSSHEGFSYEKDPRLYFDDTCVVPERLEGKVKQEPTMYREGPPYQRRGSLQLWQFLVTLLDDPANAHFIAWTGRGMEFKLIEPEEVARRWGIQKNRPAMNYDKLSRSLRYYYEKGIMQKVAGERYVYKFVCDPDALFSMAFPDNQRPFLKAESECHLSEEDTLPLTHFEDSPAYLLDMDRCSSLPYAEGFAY
# Method in brief: as §1
# HSF1 = HSF1 (Homo sapiens, UniProt Q00613 1-529); conditions: protein: recombinant; tags: N-terminal GST; chain copies: 3; dsDNA, one strand shown
# Sequence of HSF1 (Q00613 whole entry): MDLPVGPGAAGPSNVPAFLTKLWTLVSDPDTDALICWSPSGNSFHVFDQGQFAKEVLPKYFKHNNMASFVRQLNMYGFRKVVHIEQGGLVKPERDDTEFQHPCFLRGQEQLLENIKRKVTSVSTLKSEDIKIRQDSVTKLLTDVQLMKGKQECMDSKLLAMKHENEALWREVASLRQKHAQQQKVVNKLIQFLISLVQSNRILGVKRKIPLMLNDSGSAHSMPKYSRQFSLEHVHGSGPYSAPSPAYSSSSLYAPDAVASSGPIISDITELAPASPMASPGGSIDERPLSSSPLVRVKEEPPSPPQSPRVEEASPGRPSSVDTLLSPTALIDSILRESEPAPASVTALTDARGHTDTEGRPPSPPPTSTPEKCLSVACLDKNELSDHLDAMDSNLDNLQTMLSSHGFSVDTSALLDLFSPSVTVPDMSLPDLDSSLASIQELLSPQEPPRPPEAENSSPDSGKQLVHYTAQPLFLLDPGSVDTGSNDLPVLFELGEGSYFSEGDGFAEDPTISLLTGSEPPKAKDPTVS
# Method in brief: as §1
# SPIC = target: T2, SPIC (Homo sapiens, UniProt Q8N5J4 1-248); conditions: protein: recombinant; tags: N-terminal GST; dsDNA, one strand shown
# T2 sequence: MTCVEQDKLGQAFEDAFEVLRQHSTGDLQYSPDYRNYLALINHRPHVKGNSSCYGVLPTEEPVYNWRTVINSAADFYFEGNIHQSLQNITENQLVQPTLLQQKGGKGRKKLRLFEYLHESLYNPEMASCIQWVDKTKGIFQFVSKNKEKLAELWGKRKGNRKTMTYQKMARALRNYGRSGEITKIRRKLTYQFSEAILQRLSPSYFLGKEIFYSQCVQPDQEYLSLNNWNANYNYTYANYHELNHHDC
# Method in brief: as §1
# ELF4 = ELF4 (Homo sapiens, UniProt Q99607 1-663); conditions: protein: recombinant; tags: N-terminal GST; dsDNA, one strand shown
# Sequence of ELF4 (Q99607 whole entry): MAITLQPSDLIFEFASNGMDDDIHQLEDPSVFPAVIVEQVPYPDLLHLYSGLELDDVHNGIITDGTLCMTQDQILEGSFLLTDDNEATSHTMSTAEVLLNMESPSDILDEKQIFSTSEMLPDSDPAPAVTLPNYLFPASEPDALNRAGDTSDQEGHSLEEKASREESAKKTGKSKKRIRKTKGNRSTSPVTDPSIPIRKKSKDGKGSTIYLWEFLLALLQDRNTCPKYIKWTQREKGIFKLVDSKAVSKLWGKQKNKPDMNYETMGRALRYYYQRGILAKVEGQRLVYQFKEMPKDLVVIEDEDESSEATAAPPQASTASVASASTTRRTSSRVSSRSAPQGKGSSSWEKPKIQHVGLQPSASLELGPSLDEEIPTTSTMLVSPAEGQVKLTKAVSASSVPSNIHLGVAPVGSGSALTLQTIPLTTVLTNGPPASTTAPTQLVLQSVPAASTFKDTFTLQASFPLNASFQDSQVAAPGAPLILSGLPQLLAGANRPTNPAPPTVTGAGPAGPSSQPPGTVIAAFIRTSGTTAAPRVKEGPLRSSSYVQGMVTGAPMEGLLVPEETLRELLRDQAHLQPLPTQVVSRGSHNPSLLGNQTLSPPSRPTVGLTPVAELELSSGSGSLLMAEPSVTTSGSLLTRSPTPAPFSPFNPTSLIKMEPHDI
# Method in brief: as §1
# ELK4 = target: T3, ELK4 (Homo sapiens, UniProt P28324-2 1-405); conditions: protein: recombinant; tags: N-terminal GST; dsDNA, one strand shown
# T3 sequence: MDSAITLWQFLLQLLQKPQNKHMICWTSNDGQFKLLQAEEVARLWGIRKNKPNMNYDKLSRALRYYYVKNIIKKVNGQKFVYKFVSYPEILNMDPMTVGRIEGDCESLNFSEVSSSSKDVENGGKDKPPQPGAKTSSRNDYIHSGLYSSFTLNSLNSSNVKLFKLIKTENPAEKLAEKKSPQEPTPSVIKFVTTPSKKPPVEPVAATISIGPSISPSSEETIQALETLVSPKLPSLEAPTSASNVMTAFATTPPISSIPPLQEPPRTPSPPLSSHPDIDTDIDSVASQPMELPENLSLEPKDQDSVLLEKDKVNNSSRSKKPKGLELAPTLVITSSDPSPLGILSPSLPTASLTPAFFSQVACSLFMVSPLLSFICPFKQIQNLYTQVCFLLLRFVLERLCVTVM
# Method in brief: as §1
# ETV2 = target: T4, ETV2 (Homo sapiens, UniProt O00321 1-342); conditions: protein: recombinant; tags: N-terminal GST; dsDNA, one strand shown
# T4 sequence: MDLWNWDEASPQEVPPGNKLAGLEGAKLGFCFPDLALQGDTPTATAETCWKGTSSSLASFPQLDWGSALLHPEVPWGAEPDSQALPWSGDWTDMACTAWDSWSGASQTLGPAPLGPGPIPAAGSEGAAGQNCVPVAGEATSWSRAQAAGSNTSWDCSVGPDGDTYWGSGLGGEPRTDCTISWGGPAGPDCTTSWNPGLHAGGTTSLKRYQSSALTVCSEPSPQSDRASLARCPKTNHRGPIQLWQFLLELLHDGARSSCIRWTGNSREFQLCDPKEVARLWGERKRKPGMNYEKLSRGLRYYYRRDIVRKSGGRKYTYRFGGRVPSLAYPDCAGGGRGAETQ
# Method in brief: as §1
# ELF3 = target: T5, ELF3 (Homo sapiens, UniProt P78545 1-371); conditions: protein: recombinant; tags: N-terminal GST; dsDNA, one strand shown
# T5 sequence: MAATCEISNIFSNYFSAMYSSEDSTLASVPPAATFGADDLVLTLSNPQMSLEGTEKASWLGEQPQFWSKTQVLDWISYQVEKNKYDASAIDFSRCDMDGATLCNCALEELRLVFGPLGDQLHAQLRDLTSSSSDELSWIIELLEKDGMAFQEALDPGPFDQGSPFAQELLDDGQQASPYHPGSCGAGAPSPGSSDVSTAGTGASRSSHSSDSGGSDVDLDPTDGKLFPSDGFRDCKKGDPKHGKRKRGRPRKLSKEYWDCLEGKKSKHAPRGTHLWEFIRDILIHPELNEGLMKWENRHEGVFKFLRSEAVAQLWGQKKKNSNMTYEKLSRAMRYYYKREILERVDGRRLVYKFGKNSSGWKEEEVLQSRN
# Method in brief: as §1
# CRX = CRX (Homo sapiens, UniProt O43186 1-299); conditions: protein: recombinant; tags: N-terminal GST; dsDNA, one strand shown
# Sequence of CRX (O43186 whole entry): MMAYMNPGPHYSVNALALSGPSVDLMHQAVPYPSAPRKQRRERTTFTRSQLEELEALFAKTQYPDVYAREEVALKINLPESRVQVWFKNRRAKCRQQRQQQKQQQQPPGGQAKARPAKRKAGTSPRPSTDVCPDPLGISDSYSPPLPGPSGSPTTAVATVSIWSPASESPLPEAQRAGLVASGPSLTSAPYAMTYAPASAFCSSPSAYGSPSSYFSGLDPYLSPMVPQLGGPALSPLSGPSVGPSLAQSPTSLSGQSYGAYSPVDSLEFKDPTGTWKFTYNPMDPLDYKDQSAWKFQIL
# Method in brief: as §1
# ETV1 = ETV1 (Homo sapiens, UniProt P50549 1-477); conditions: protein: recombinant; tags: N-terminal GST; dsDNA, one strand shown
# Sequence of ETV1 (P50549 whole entry): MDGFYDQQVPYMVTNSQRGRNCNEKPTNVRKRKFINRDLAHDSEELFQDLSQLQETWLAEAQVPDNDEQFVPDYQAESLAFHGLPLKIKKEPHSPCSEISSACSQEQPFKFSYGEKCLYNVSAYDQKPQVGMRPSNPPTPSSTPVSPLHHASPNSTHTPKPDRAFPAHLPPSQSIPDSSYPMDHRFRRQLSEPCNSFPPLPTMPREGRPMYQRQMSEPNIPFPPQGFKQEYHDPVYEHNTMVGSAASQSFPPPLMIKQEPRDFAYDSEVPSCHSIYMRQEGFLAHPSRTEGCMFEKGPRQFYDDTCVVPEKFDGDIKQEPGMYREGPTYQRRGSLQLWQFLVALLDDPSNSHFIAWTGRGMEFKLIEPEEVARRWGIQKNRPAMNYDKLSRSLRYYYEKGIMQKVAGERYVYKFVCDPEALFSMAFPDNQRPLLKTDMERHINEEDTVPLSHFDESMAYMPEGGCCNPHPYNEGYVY
# Method in brief: as §1
Sequence,binding signal (FEV),binding signal (ETV5),binding signal (HSF1),binding signal (SPIC),binding signal (ELF4),binding signal (ELK4),binding signal (ETV2),binding signal (ELF3),binding signal (CRX),binding signal (ETV1)
ACGTCT,"1.13 fold enrichment (6-mer frequency, TF over GST control)","1.12 fold enrichment (6-mer frequency, TF over GST control)","1.21 fold enrichment (6-mer frequency, TF over GST control)","1.17 fold enrichment (6-mer frequency, TF over GST control)","1.28 fold enrichment (6-mer frequency, TF over GST control)","1.12 fold enrichment (6-mer frequency, TF over GST control)","1.18 fold enrichment (6-mer frequency, TF over GST control)","1 fold enrichment (6-mer frequency, TF over GST control)","1.09 fold enrichment (6-mer frequency, TF over GST control)","1.14 fold enrichment (6-mer frequency, TF over GST control)"
CAAATA,"1.14 fold enrichment (6-mer frequency, TF over GST control)","1.14 fold enrichment (6-mer frequency, TF over GST control)","1.14 fold enrichment (6-mer frequency, TF over GST control)","1.09 fold enrichment (6-mer frequency, TF over GST control)","1.16 fold enrichment (6-mer frequency, TF over GST control)","1.02 fold enrichment (6-mer frequency, TF over GST control)","1.06 fold enrichment (6-mer frequency, TF over GST control)","1.4 fold enrichment (6-mer frequency, TF over GST control)","1.24 fold enrichment (6-mer frequency, TF over GST control)","1.12 fold enrichment (6-mer frequency, TF over GST control)"
ACTCAA,"1.23 fold enrichment (6-mer frequency, TF over GST control)","1.16 fold enrichment (6-mer frequency, TF over GST control)","1.07 fold enrichment (6-mer frequency, TF over GST control)","1.17 fold enrichment (6-mer frequency, TF over GST control)","1.16 fold enrichment (6-mer frequency, TF over GST control)","1.18 fold enrichment (6-mer frequency, TF over GST control)","1.15 fold enrichment (6-mer frequency, TF over GST control)","1.12 fold enrichment (6-mer frequency, TF over GST control)","1.12 fold enrichment (6-mer frequency, TF over GST control)","1.15 fold enrichment (6-mer frequency, TF over GST control)"
ATATTA,"1.07 fold enrichment (6-mer frequency, TF over GST control)","1.14 fold enrichment (6-mer frequency, TF over GST control)","1.35 fold enrichment (6-mer frequency, TF over GST control)","1.23 fold enrichment (6-mer frequency, TF over GST control)","1.13 fold enrichment (6-mer frequency, TF over GST control)","1.16 fold enrichment (6-mer frequency, TF over GST control)","1.13 fold enrichment (6-mer frequency, TF over GST control)","1.21 fold enrichment (6-mer frequency, TF over GST control)","1.8 fold enrichment (6-mer frequency, TF over GST control)","1.17 fold enrichment (6-mer frequency, TF over GST control)"
TTACCA,"1.09 fold enrichment (6-mer frequency, TF over GST control)","1.04 fold enrichment (6-mer frequency, TF over GST control)","1.47 fold enrichment (6-mer frequency, TF over GST control)","1.09 fold enrichment (6-mer frequency, TF over GST control)","1.04 fold enrichment (6-mer frequency, TF over GST control)","1.04 fold enrichment (6-mer frequency, TF over GST control)","1.13 fold enrichment (6-mer frequency, TF over GST control)","1.1 fold enrichment (6-mer frequency, TF over GST control)","1.74 fold enrichment (6-mer frequency, TF over GST control)","1.05 fold enrichment (6-mer frequency, TF over GST control)"
ATACAG,"1.14 fold enrichment (6-mer frequency, TF over GST control)","1.13 fold enrichment (6-mer frequency, TF over GST control)","1.02 fold enrichment (6-mer frequency, TF over GST control)","1.14 fold enrichment (6-mer frequency, TF over GST control)","1.18 fold enrichment (6-mer frequency, TF over GST control)","1.08 fold enrichment (6-mer frequency, TF over GST control)","1.24 fold enrichment (6-mer frequency, TF over GST control)","1.12 fold enrichment (6-mer frequency, TF over GST control)","1.02 fold enrichment (6-mer frequency, TF over GST control)","1.11 fold enrichment (6-mer frequency, TF over GST control)"
GCTTCC,"4.3 fold enrichment (6-mer frequency, TF over GST control)","3.97 fold enrichment (6-mer frequency, TF over GST control)","1.47 fold enrichment (6-mer frequency, TF over GST control)","3.3 fold enrichment (6-mer frequency, TF over GST control)","3.18 fold enrichment (6-mer frequency, TF over GST control)","2.98 fold enrichment (6-mer frequency, TF over GST control)","3.44 fold enrichment (6-mer frequency, TF over GST control)","3.14 fold enrichment (6-mer frequency, TF over GST control)","1.19 fold enrichment (6-mer frequency, TF over GST control)","3.62 fold enrichment (6-mer frequency, TF over GST control)"
